This note sets out measurements from the supplement of paper PMC9588786.

Several values for one entry are separate records, joined by “and”; a condition that tells them apart may be missing. Identical values can stand only once. Counter-ions that a name gives are not always drawn. ± gives the standard deviation of the averaged measurements.
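Also: viability read as CCK-8 absorbance at 450 nm in cells co-exposed to the GPX4 inhibitor RSL3, relative to a 0.01% DMSO vehicle control.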

The assay has as its system HT-1080. The experiment in a line: relative cell viability with RSL3 co-treatment (fraction of control); higher = stronger protection from RSL3-induced ferroptosis (higher viability). As to conditions: 10 µM.
On to `Cc1cc(Nc2nc(N[C@@H](C)c3ccc(F)cc3)c(C#N)cc2F)n[nH]1`, for which the relative cell viability is 0.29 ± 0.017.

Regarding `Cc1cc(Nc2ncc(Cl)c(Nc3ccccc3S(=O)(=O)C(C)C)n2)c(OC(C)C)cc1C1CCNCC1` [Ceritinib (LDK378)], the relative cell viability came to 0.513 ± 0.057.

On to `COCCOc1cnc2ccn([C@H](C)c3nnc4c(F)cc(-c5cnn(C)c5)cn34)c(=O)c2c1`, for which the relative cell viability was found to be 0.7767 ± 0.0058.

For the molecule `Cc1ncc(-c2ccnc(Nc3ccc(S(C)(=O)=O)cc3)n2)n1C(C)C`, the relative cell viability is 0.43 ± 0.095.

For `O=C(Cc1ccc(-c2ccc(OCCN3CCOCC3)cc2)cn1)NCc1ccccc1`, the relative cell viability amounted to 0.627 ± 0.16.

For the molecule `CCN1CCN(Cc2ccc(-c3cc4c(N[C@H](C)c5ccccc5)ncnc4[nH]3)cc2)CC1`, the relative cell viability came out at 0.49 ± 0.02.

For `CCCS(=O)(=O)Nc1ccc(F)c(C(=O)c2c[nH]c3ncc(Cl)cc23)c1F`, the relative cell viability is 0.64 ± 0.036.

For `Cn1ncc(Cl)c1-c1cc(C(=O)N[C@H](CN)Cc2ccc(F)c(F)c2)oc1Cl`, the relative cell viability came out at 0.753 ± 0.07.

Regarding `CCCCCCCCCCCCc1ccc(S(=O)(=O)Nc2nncs2)cc1`, the relative cell viability was found to be 0.877 ± 0.09.

Regarding `Cc1ccc(NC(=O)c2ccc(CN3CCN(C)CC3)cc2)cc1Nc1nccc(-c2cccnc2)n1` [Imatinib Mesylate (STI571)], the relative cell viability came out at 0.733 ± 0.17.

For the molecule `CN1CCC(COc2cnc(-c3cccc(Cn4nc(-c5cccc(C#N)c5)ccc4=O)c3)nc2)CC1`, the relative cell viability was 0.633 ± 0.067.

For `CNC(=O)c1cc(Oc2ccc(NC(=O)Nc3ccc(Cl)c(C(F)(F)F)c3)cc2)ccn1` [Sorafenib Tosylate], the relative cell viability stood at 0.317 ± 0.04.

As for `CC(C)(C)NS(=O)(=O)c1cncc(-c2cc(F)c3nc(N)nn3c2)c1`, the relative cell viability amounted to 0.803 ± 0.15.

In the case of `Cc1nc(Nc2cnn(C3CCNCC3)c2)nc2c1N(C)C(=O)c1cc3ccccc3cc1N2C`, the relative cell viability worked out at 0.627 ± 0.09.

Turning to `O=C(O)c1ccc(-c2c[nH]c3ncc(-c4ccccc4)cc23)cc1C1CCCC1`, the relative cell viability turned out to be 0.81 ± 0.017.

Take `O=C(Nc1nc2cccc(-c3ccc(CN4CCS(=O)(=O)CC4)cc3)n2n1)C1CC1` [Filgotinib (GLPG0634)]: the relative cell viability turned out to be 0.687 ± 0.035.

Take `CS(=O)(=O)N1CCc2c(-c3cnc(N)nc3)nc(N3CCOCC3)nc21`: the relative cell viability worked out at 0.85 ± 0.061.

Turning to `CN1CCC(Nc2nc(Nc3ccc(Oc4ccccc4)cc3)c3c(=O)[nH]cc(Br)c3n2)CC1`, the relative cell viability was found to be 0.68 ± 0.087.

Turning to `CC(C)(C)c1cnc(CSc2cnc(NC(=O)C3CCNCC3)s2)o1`, the relative cell viability came out at 0.573 ± 0.05.

Regarding `N[C@@H]1CCCN(c2c(/C=C3\SC(=O)NC3=O)cccc2-c2ccccc2)C1`, the relative cell viability came to 0.697 ± 0.13.

On to `CCNC(=O)Nc1ccc(-c2nc3c(c(N4CCOC[C@@H]4C)n2)CCN(C2COC2)C3)cc1`, for which the relative cell viability is 0.503 ± 0.2.

With `O=C(NCCCNc1nc(Nc2cccc(NC(=O)N3CCCC3)c2)ncc1I)c1cccs1`, the relative cell viability came to 0.657 ± 0.011.

Turning to `Cc1cc(C(=O)NOCCO)c(Nc2ccc(I)cc2F)n(C)c1=O`, the relative cell viability is 0.793 ± 0.16.

Regarding `CC(C)(C)Cn1c(N)nc2ccc(-c3[nH]c(C(C)(C)C)nc3-c3ccc(F)cc3)nc21`, the relative cell viability amounted to 0.71 ± 0.017.

For `O=C(Nc1cccnc1)c1cc(-c2ccnc(F)c2)ccc1OCc1ccccc1`, the relative cell viability stood at 0.627 ± 0.06.

For `CCn1c(=O)c(-c2ccc(-c3cncs3)cc2Cl)cc2cnc(Nc3ccc(N4CCN(C)CC4)cc3)nc21`, the relative cell viability came to 0.833 ± 0.032.

As for `O=C1NC(=O)/C(=C/c2cccc(C(F)(F)F)c2)S1`, the relative cell viability worked out at 0.807 ± 0.015.

`Cn1cc(-c2ccc3ncc(Cc4ccc5ncccc5c4)n3n2)cn1`: the relative cell viability stood at 0.727 ± 0.11.

Turning to `COc1cc(Nc2c(C#N)cnc3cc(OCCCN4CCN(C)CC4)c(OC)cc23)c(Cl)cc1Cl` [Bosutinib (SKI-606)], the relative cell viability turned out to be 0.867 ± 0.035.

Regarding `COc1ccc(Cl)cc1NC(=O)Nc1cc(C)nc2ccccc12`, the relative cell viability is 0.71 ± 0.017.

Regarding `O=c1c(O)c(-c2ccc(O)c(O)c2)oc2cc(O)cc(O)c12` [Quercetin], the relative cell viability was 0.703 ± 0.074.

For the molecule `C[C@@H]1CCN(C(=O)CC#N)C[C@@H]1N(C)c1ncnc2[nH]ccc12`, the relative cell viability is 0.75 and 0.64.

For the molecule `Cc1cc2c(F)c(Oc3ncnn4cc(OC[C@@H](C)OC(=O)[C@H](C)N)c(C)c34)ccc2[nH]1`, the relative cell viability stood at 0.653 ± 0.095.

On to `O=C1NC(=O)C(c2cnc3ccccn23)=C1c1cn2c3c(cc(F)cc13)CN(C(=O)N1CCCCC1)CC2`, for which the relative cell viability worked out at 0.577 ± 0.015.

For the molecule `COc1cc(CCc2cc(NC(=O)c3ccc(N4CC(C)NC(C)C4)cc3)n[nH]2)cc(OC)c1` (stereo not drawn), the relative cell viability worked out at 0.673 ± 0.14.

On to `CN1CCN(C2CCN(C(=O)Nc3cc(Oc4ccc(NC(=O)C5(C(=O)Nc6ccc(F)cc6)CC5)c(F)c4)ccn3)CC2)CC1` [Golvatinib (E7050)], for which the relative cell viability amounted to 0.717 ± 0.065.

For `COc1cccc(-c2cc(=O)c3ccccc3o2)c1N`, the relative cell viability was found to be 0.717 ± 0.064.

Take `CNC(=O)c1cc(Oc2ccc(NC(=O)Nc3ccc(Cl)c(C(F)(F)F)c3)c(F)c2)ccn1` [Regorafenib (BAY 73-4506)]: the relative cell viability was found to be 0.483 ± 0.086.
